KinaseGlo FLuc = Kinase-Glo luciferase inhibition (counter-screen); hit rate 0.28% among 200,000; Kinase-Glo luciferase, ATP luminescence, 8 min; Q27757; AID 1379; Potency, µM (highest dose often 38.3 µM), for the others: at the highest dose activity change, negative = inhibition, usual class: inhibitors; note: % is set by controls: 0 for no effect and ±100 for the full control effect; nearly all actives have a fitted effect of over 60% in size
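Light output from Kinase-Glo luciferase with luciferin and 10 uM ATP in 50 mM imidazole pH 7.2, KCl, MgCl2, Tween 20, BSA; compound pin-delivered, 8-min ambient incubation, then luminescence read.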
NPC1 promoter act = NPC1 promoter activation; Huh7 NPC1 promoter luciferase reporter, 24 h; Potency, µM (series often up to 9.22 µM), without a hit: at the highest dose activation, most hits filed as activators; hit rate 2.4% among 320,000; AID 485313; note: % of control where 0% means no effect; nearly all actives have a fitted effect of over 60% in size
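NPC1 promoter–luciferase Huh7 cells; 24 h compound; luminescence.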
FLuc modulator = counter-screen for miR-21 project: firefly luciferase inhibitors or activators | P08659 | purified FLuc, Km substrates, luminescence inhibition | Potency, µM (doses to about 57.5 µM), for inactives: top-dose activity change, negative = inhibition, usual class: inhibitors | hit rate 6.9% among 360,000;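 note: plate controls were vehicle for no effect and reference inhibitor for full effect; nearly all actives have a fitted effect of over 55% in size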
Target sequence (P08659 whole entry, looked up): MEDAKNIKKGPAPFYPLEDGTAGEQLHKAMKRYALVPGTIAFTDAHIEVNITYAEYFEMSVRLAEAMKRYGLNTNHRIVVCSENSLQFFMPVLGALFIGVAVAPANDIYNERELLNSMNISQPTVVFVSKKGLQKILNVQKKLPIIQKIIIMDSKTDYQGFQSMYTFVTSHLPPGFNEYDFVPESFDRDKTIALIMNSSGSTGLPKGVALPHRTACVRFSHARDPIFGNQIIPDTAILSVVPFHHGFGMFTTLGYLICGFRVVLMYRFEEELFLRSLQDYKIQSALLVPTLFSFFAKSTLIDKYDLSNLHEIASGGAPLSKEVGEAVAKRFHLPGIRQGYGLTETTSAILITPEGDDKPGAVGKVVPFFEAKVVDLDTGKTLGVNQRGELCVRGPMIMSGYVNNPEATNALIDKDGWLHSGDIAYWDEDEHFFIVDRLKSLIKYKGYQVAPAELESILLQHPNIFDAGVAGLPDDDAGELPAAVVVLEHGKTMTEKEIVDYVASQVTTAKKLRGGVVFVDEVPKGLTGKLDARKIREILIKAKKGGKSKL
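Biochemical qHTS of compounds, final roughly 60 µM downward over six points, against 10 nM purified firefly luciferase using Km concentrations of substrates (10 uM D-luciferin, 10 uM ATP) in Tris acetate pH 7.5 buffer; luminescence output.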
Rab9 prom act = activators of Rab9 promoter | Huh7 Rab9 promoter-luciferase reporter, luminescence, 24 h | Potency, µM (doses to about 9.22 µM), inactives show top-dose activation, negative = inhibition, usual class: activators | hit rate 2.8% among 320,000; note: % of control where 0% means no effect; nearly all actives have a fitted effect of over 60% in size
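Quantitative HTS format; Huh7 Rab9-luciferase reporter cells (1500/well) receive compound 2 h post-plating, incubate 24 h at 37 °C, then get luciferase reagent for 10 min before luminescence reading.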
ELG1 genotoxic = genotoxicity induction in ELG1-luciferase HEK293T cells; HEK293T ELG1-luciferase reporter, luminescence, 16 h; Potency, µM (titrated, usually from 46 µM), for inactives: at the top dose activity change, positive = activation, usual class: activators; hit rate 1.3% among 330,000; AID 504466; note: % of control where 0% means no effect; nearly all actives have a fitted effect of over 60% in size
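Luminescence read-out: rising ELG1-luciferase signal, reflecting elevated ELG1 protein under genetic stress, flags genotoxic compounds. Cells were treated for 16 hr at 37 °C before ONE-Glo detection.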
SMN2 splice enh = SMN2 splice variant enhancement. HEK293 SMN2-luciferase splicing reporter, luminescence, 30-36 h. Potency, µM (top dose mostly 46.1 µM), inactives show top-dose activity change, positive = activation, hits mostly activators. hit rate 2.8% among 210,000; note: % of control where 0% means no effect; nearly all actives have a fitted effect of over 55% in size
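HEK293 cells carry an SMN2 minigene-luciferase reporter in which exon 7 inclusion puts luciferase in frame. Cells were seeded at 2000 cells/well, attached for 10-12 hours, then exposed to compounds for 30-36 hours at 37C before ONE-Glo luminescence.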
* hit, by the source's call; ? = inconclusive; / = no result given; [ ] = dose if it differs, or a comment. In the library only some 7.5% were active in any assay of this set; here they are far more common. Calls come from the whole dose curve; as a rule, active = well fitted curve in the direction sought with a large enough effect; inconclusive = small, poorly fitted or top-dose-only effect, or another doubt; inactive = no such curve, though single readings can be large; an effect the other way counts as inactive or inconclusive. Potency is the fitted concentration of half-maximal effect.

SMILES | KinaseGlo FLuc | NPC1 promoter act | FLuc modulator | Rab9 prom act | ELG1 genotoxic | SMN2 splice enh
O=C(N/N=C/c1cccs1)c1ccc(NC(=O)c2ccccc2Cl)cc1 | / | 1% | -4% | -2% | -3% | /
Cn1c(CCNC(=O)c2ccco2)nc2cc(NC(=O)c3ccco3)ccc21 | -4% | ? | 24µM* | ? | ? | 11µM*
Cc1ccc(-c2csc(N/N=C/C=C/c3ccccc3)n2)cc1 | -5% | -3% | -13% | 0% | 0% | 1%
Cc1ccc(-c2noc(CCC(=O)Nc3ccc4c(c3)OCO4)n2)cc1 | 1% | -4% | 3% | -1% | 2% | 1%
CN(C(=O)Nc1cnc2ccccc2c1)c1ccccc1 | 2% | ? | ? | 2.8µM* | ? | ?
Cc1ccc2nc(Nc3ccc4[nH]c(=O)[nH]c4c3)c(-n3nc(C)cc3C)nc2c1 | 0% | 25% | 0.85µM* | ? | ? | 18µM*
Cc1cccc(-c2cc(C(=O)Nc3ccncc3)c3ccccc3n2)c1 | / | 13% | 24µM* | 2% | -7% | /
CCOc1ccc(C(=O)NC(=S)Nc2cccc(S(=O)(=O)NC3=NCCC3)c2)cc1 | 0% | -20% | 12µM* | -4% | ? | 0%
C/C(=N\NC(=O)c1ccco1)c1ccc(NC(=O)c2ccccc2)cc1 | -2% | ? | ? | ? | 20% | ?
O=C1c2ccccc2NC(c2ccc3c(c2)OCCO3)N1c1ccc2c(c1)OCCO2 (stereo unspecified) | -5% | 1µM* | 11µM* | 1.6µM* | 2.1µM* | 3.5µM*
CCCNc1nc(C)nc2c1cnn2CCc1ccccc1 | -3% | 24% | -19% | 26% | ? | -1%
C[C@H](CO)N1C[C@H](C)[C@@H](CN(C)Cc2ccc(C(=O)Nc3ccccc3N)cc2)Oc2c(NC(=O)C3CCCCC3)cccc2C1=O | / | / | / | / | 0% | /
O=C(Nc1nnc(C2CC2)s1)c1ccc(S(=O)(=O)c2ccccc2)cc1 | -1% | 1% | 2% | -3% | 0% | -14%
CCN(Cc1ccncc1)C(=O)c1cc(COc2ccc(OC)cc2Cl)on1 | / | 3.2µM* | 21µM* | 2.8µM* | ? | /
CCN1C=CC(=C2C(=O)c3ccccc3C2=O)C=C1 | 5µM* | 0.0002µM* | 0.085µM* | 0.0003µM* | ? | 0.25µM*
O=C(Nc1cc2ccccc2oc1=O)c1ccccc1 | 11µM* | 0.4µM* | 0.43µM* | 0.18µM* | ? | 0.89µM*
Cc1cccc(/C(N)=N/OC(=O)N2c3ccccc3Sc3ccccc32)c1 | 5% | -2% | -16% | 5% | 2% | -6%
CCOc1ccc(CNC(=O)Cc2ccc(NC(=O)N3CCSc4ncccc43)cc2)cc1 | / | / | -5% | / | / | /
COc1ccc(NC(=O)c2cccnc2Nc2ccc(OC)cc2)cc1 | -4% | -5% | ? | 7% | -2% | -4%
Cc1nc(SCC(=O)c2ccc(Cl)s2)c2oc3ccccc3c2n1 | 4% | ? | 9.5µM* | ? | 0% | 12%
Nc1ccc(C(=O)OCC(=O)c2cccc([N+](=O)[O-])c2)cc1 | -8% | 2% | 24µM* | 12% | 9% | -4%
O=C1/C(=C/c2ccco2)SC(=S)N1CCC(=O)N1CCCCC1CCO (stereo unspecified) | / | 1% | -19% | -1% | 1% | /
Oc1ccccc1-c1cc(-c2ccco2)[nH]n1 | -4% | -2% | 9.5µM* | 15% | 5.8µM* | ?
CCOc1cc(C(=O)N2CC(=O)Nc3ccc(F)cc3C2c2ccccc2)cc(OCC)c1OCC (stereo unspecified) | / | / | -10% | / | / | -2%
COC(=O)C1=C(C)NC(=O)/C1=C\c1cc(C)n(-c2cccc(C)c2)c1C | -2% | 2% | 27µM* | 18% | 8% | -36%
CCOC(=O)c1sc(=NC(=O)c2cccc(OC)c2)n(C)c1C | / | 3.5µM* | ? | 1.6µM* | 15% | /
CN1CCc2c(sc(/N=C/c3c[nH]c4ccccc34)c2C#N)C1 | / | 17% | 1.3µM* | 2.8µM* | ? | /

High-throughput results as filed in PubChem.
